Laboratory results from PubChem BioAssay (Tox21).
Results filed as inconclusive are left out. Active and inactive are the calls of the source. Unless noted, calls come from the whole dose curve; as a rule, active = well fitted curve in the direction sought with a large enough effect in the repeat runs; inconclusive = weak or mixed curves; inactive = no such curve, though single readings can be large; an effect the other way counts as inactive or inconclusive.

Key:
[1] = target: Thyrotropin receptor (Homo sapiens) (UniProt P16473); assay: qHTS assay to identify small molecule antagonists of the thyroid stimulating hormone receptor (TSHR) signaling pathway (AID 1259385; calls by dose curve; note: nearly all actives have a fitted effect of over 20% in size)
Thyrotropin receptor (Homo sapiens), sequence (P16473 whole entry, looked up): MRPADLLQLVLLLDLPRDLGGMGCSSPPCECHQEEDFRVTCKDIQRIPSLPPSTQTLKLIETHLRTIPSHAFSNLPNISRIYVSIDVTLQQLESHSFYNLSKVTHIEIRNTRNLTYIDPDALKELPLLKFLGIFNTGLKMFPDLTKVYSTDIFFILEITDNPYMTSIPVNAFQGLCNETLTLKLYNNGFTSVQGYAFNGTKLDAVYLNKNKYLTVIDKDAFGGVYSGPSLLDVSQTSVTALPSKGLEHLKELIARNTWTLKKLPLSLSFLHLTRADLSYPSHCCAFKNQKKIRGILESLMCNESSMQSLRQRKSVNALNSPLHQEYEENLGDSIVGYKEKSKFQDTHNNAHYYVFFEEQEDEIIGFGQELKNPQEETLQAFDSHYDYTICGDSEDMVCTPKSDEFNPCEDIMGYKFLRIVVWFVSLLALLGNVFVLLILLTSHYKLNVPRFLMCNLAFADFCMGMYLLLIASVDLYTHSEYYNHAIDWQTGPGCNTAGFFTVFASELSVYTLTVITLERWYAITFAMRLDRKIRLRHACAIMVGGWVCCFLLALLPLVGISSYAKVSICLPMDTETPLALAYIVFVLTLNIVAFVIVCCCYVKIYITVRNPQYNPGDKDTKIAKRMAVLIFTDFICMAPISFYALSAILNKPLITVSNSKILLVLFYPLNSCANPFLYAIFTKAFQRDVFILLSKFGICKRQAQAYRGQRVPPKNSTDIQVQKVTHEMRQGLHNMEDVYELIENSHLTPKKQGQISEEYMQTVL
In short: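 Antagonist mode: compound-treated TSHR-expressing HEK293 cells were stimulated with 1.5 ng/mL TSH (final) in presence of Ro20-1724 for 30 min at RT. HTRF cAMP detection after 1 h; each compound tested at 15 concentrations, triplicate.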

[2] = target: Progesterone receptor (Homo sapiens) (UniProt P06401); assay: qHTS assay to identify small molecule agonists of the progesterone receptor (PR) signaling pathway (AID 1346784; calls by dose curve; note: nearly all actives have a fitted effect of over 30% in size)
Progesterone receptor (Homo sapiens), sequence (P06401 whole entry, looked up): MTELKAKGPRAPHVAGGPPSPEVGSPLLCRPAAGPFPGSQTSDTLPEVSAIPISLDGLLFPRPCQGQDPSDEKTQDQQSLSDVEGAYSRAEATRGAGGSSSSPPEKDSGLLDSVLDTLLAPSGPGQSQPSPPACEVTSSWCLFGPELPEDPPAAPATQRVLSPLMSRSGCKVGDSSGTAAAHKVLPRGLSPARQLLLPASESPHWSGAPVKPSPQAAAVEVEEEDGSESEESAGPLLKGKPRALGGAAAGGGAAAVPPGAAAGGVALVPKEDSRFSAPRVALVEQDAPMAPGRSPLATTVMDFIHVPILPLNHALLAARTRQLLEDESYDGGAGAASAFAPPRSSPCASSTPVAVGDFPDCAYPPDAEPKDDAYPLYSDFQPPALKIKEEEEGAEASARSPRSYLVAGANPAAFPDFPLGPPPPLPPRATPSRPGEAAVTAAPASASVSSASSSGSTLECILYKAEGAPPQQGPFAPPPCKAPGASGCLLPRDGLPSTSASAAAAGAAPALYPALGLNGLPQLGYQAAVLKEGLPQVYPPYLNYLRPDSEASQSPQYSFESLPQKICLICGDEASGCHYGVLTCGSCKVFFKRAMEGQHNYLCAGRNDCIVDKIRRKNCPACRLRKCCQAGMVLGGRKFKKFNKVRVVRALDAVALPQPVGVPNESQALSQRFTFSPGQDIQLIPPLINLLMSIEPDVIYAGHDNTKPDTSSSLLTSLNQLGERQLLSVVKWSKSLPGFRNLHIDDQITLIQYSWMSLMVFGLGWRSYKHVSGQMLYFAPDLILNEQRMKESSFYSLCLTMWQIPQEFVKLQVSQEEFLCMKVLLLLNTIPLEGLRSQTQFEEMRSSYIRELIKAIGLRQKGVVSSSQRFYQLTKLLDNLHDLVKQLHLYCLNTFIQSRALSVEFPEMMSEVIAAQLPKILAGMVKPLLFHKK
In short: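 Fluorescence from LiveBLAzer B/G FRET substrate cleavage (2 hr, RT) reported PR activation in PR-UAS-bla HEK 293T cells treated 16 hr at 37C/5% CO2 with compounds; medium contained 2% charcoal-stripped FBS.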

[3] = target: Progesterone receptor (Homo sapiens) (UniProt P06401); assay: qHTS assay to identify small molecule antagonists of the progesterone receptor (PR) signaling pathway (AID 1346795; active = well fitted inhibition curve with a large enough effect in the signal ratio in the repeat runs, not every such curve was filed as active; the % refers to the signal ratio)
In short: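 Fluorescence intensity measured 2 hr after adding beta-lactamase FRET substrate to PR-UAS-bla HEK293T cells that had been co-treated 16 hr with compound and 1 nM R5020 (final concentration) in 2% charcoal-stripped FBS.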

[4] = qHTS assay to identify small molecule antagonists of the progesterone receptor (PR) signaling pathway - cell viability counter screen (AID 1346798); note: series mostly up to about 92 µM; nearly all actives have a fitted effect of over 50% in size
In short: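 CellTiter-Glo luminescence; PR-UAS-bla HEK293T, 3,000 cells/well; compound + R5020, 16 hr, 37C/5% CO2; 30 min RT before read.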

[5] = qHTS assay to identify small molecule agonists of the progesterone receptor (PR) signaling pathway - cell viability counter screen (AID 1346799; calls by dose curve; note: nearly all actives have a fitted effect of over 45% in size)
In short: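 In parallel with the beta-lactamase readout, cytotoxicity toward PR-UAS-bla HEK293T cells was measured by CellTiter-Glo luminescence following 16 hr compound incubation in 2% charcoal-stripped FBS medium.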

[6] = qHTS assay to identify small molecule antagonists of the TGF-beta/Smad signaling pathway - cell viability counter screen (AID 1346824); note: nearly all actives have a fitted effect of over 50% in size
In short: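 Cytotoxicity counter-screen run in the same wells as the beta-lactamase Smad reporter read: CellTiter-Glo luminescence after 30 min at room temperature. HEK 293T SBE-bla cells had 5 hr compound exposure at 37 C with TGF-beta1 (0.25 ng/mL stock).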

[7] = qHTS assay to identify small molecule agonists of the TGF-beta/Smad signaling pathway - cell viability counter screen (AID 1346829); note: top concentration of the series differs between compounds; nearly all actives have a fitted effect of over 45% in size
In short: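 Luminescence from CellTiter-Glo, read after a 30 min room-temperature incubation, gives cell viability of SBE-bla HEK 293T cells treated 5 hr with compounds at 37 C.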

[8] = qHTS assay to identify small molecule agonists of the TGF-beta/Smad signaling pathway (AID 1346859; active = well fitted activation curve with a large enough effect in the signal ratio in the repeat runs, not every such curve was filed as active; the % refers to the signal ratio; note: series mostly up to about 77 µM)
In short: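 After overnight seeding, SBE-bla HEK 293T cells are dosed with compounds in DMSO and kept 5 hr at 37 C, 5% CO2. LiveBLAzer-type FRET substrate is then applied for 2 hr at room temperature.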

[9] = Human pregnane X receptor (PXR) small molecule agonists, qHTS cell viability counter screen (AID 1346977); note: nearly all actives have a fitted effect of over 50% in size
In short: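 Viability counter screen: CellTiter-Fluor signal in PXR-Luc HepG2 cells, 24hr compound exposure, 37C, 5% CO2.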

[10] = Caspase-3/7 induction in HepG2 cells by small molecules, qHTS assay (AID 1346978); note: nearly all actives have a fitted effect of over 15% in size
In short: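 Caspase-3/7 induction was measured by Caspase-Glo 3/7 luminescence (30 min, room temperature) after a 17 hr compound exposure of wild-type HepG2 cells seeded at 2,000 per well and pre-incubated 5 hr.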

[11] = Caspase-3/7 induction in CHO-K1 cells by small molecules, qHTS cell viability counter screen (AID 1346979); note: nearly all actives have a fitted effect of over 35% in size
In short: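 Viability readout by fluorescence (CellTiter-Fluor) on wild-type CHO-K1 cells exposed for 16hr at 37C and 5% CO2 to compounds delivered in DMSO; reagent incubated 1hr before reading.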

[12] = Caspase-3/7 induction in CHO-K1 cells by small molecules, qHTS assay (AID 1346980); note: nearly all actives have a fitted effect of over 15% in size
In short: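 Luminescent Caspase-Glo 3/7 read (30min, room temperature) quantified apoptosis induction. Cells were wild-type CHO-K1, treated with compound for 17hr at 37 C and 5% CO2.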

[13] = Caspase-3/7 induction in HepG2 cells by small molecules, qHTS cell viability counter screen (AID 1346981); note: series mostly up to about 92 µM; nearly all actives have a fitted effect of over 30% in size
In short: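 Wild-type HepG2 cells (2,000/well) were allowed to settle for 5 hr at 37 C, 5% CO2, then dosed with compounds in DMSO by pin transfer. After 16 hr at 37 C, CellTiter-Fluor was added and fluorescence read 1 hr later.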

[14] = target: Nuclear receptor subfamily 1 group I member 2 (Homo sapiens) (UniProt O75469); assay: Human pregnane X receptor (PXR) small molecule agonists, qHTS assay (AID 1346982); note: nearly all actives have a fitted effect of over 35% in size
Nuclear receptor subfamily 1 group I member 2 (Homo sapiens), sequence (O75469 whole entry, looked up): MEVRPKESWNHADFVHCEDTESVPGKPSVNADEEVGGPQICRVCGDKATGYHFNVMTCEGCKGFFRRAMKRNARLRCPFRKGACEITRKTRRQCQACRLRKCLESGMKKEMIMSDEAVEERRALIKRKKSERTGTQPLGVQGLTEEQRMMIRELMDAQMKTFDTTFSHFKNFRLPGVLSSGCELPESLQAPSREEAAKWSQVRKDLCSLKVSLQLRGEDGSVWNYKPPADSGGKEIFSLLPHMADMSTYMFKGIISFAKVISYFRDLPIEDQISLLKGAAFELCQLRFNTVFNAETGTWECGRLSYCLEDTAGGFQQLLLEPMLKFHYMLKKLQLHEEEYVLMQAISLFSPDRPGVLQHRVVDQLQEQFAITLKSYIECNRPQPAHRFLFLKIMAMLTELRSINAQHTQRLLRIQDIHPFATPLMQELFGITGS
In short: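 PXR-Luc HepG2 cells (CYP3A4 promoter-driven luciferase) were seeded in medium with 5% charcoal-stripped FBS, left 5 hr at 37 C, then exposed to compounds in DMSO for 24 hr. Luminescence was read after ONE-Glo addition.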

[15] = target: Thyrotropin-releasing hormone receptor (Homo sapiens) (UniProt P34981); assay: qHTS assay to identify small molecule antagonists of the thyrotropin-releasing hormone receptor (TRHR) signaling pathway (AID 1346877; active = well fitted inhibition curve with a large enough effect in the repeat runs, not every such curve was filed as active; note: series mostly up to about 51 µM)
Thyrotropin-releasing hormone receptor (Homo sapiens), sequence (P34981 whole entry, looked up): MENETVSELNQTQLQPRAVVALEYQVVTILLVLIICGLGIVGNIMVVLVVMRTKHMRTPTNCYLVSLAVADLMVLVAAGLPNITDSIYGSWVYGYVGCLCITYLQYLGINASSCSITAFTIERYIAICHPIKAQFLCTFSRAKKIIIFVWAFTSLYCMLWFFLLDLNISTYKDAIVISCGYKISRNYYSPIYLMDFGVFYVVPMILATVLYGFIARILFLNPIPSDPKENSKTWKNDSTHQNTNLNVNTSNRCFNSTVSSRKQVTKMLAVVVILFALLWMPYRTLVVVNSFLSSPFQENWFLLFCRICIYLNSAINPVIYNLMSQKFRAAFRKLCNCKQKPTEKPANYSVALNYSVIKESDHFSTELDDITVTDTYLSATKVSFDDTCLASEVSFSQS
In short: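 TRHR-expressing HEK293 cells were seeded, cultured 18 h at 37 °C, then loaded with calcium dye for 2 h. Compounds were pre-incubated 5 min at room temperature before 1 nM TRH (final) was added, and kinetic fluorescence was recorded for 3 min.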

[16] = target: Thyrotropin-releasing hormone receptor (Homo sapiens) (UniProt P34981); assay: qHTS assay to identify small molecule agonists of the thyrotropin-releasing hormone receptor (TRHR) signaling pathway (AID 1346891; calls by dose curve; note: series mostly up to about 58 µM)
In short: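 Compounds were tested as agonists at 15 concentrations, in triplicate, on TRHR-Hek293 cells; calcium-sensitive dye fluorescence was recorded for 3 min following addition.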

[17] = target: Nuclear receptor subfamily 1 group I member 2 (Rattus norvegicus) (UniProt Q9R1A7); assay: Rat pregnane X receptor (rPXR) activation by small molecules, qHTS assay (AID 1346983); details: rPXR luciferase reporter cells, One-Glo luminescence, 24 h; active compounds read high; note: nearly all actives have a fitted effect of over 20% in size
Nuclear receptor subfamily 1 group I member 2 (Rattus norvegicus), sequence (Q9R1A7 whole entry, looked up): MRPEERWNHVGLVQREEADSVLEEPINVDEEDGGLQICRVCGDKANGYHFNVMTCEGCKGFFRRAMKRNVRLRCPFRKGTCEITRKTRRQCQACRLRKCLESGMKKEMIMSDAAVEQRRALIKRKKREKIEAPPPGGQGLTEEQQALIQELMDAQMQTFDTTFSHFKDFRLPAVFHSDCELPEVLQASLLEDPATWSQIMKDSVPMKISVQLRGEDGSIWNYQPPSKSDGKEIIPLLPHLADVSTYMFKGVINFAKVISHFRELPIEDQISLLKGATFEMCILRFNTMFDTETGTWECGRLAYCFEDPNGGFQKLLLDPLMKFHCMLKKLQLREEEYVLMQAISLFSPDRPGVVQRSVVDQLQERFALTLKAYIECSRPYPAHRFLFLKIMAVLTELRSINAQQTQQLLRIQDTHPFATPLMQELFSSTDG
In short: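 Luminescent readout (One-Glo luciferase, 30 min room temperature) followed 24 hr compound treatment at 37 C of rPXR cells plated 2,000 per well and preincubated 5hr; qHTS format with compounds delivered in DMSO.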

[18] = target: Nuclear receptor subfamily 1 group I member 2 (Homo sapiens) (UniProt O75469); assay: CYP3A4 induction through human pregnane X receptor (PXR) by small molecules, qHTS assay (AID 1346984); note: nearly all actives have a fitted effect of over 40% in size
In short: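 DPX-2 cells (HepG2 co-transfected with PXR and CYP3A4 promoter-luciferase) treated with compounds 24 h at 37C; luciferin-IPA CYP3A4 substrate 3uM final added for 3 h, then One-Glo; luminescence read. qHTS format.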

[19] = qHTS assay to identify small molecule agonists of the estrogen receptor alpha (ER-alpha) signaling pathway in the presence of an antagonist - cell viability counter screen (AID 1259386);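 note: series mostly up to about 92 µM; cells exposed to compounds for 22 h at 37 °C before the viability read; nearly all actives have a fitted effect of over 30% in size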
In short: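 VM7Luc4E2 cells (endogenous full-length ER-alpha, 4×ERE-luciferase) were held 5 days in phenol red-free medium with 10% charcoal-stripped FBS, plated, then given 10.0nM ICI-182,780 and compounds at 15 concentrations for 22hr at 37C; viability read by CellTiter-Fluor fluorescence.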

[20] = target: Nuclear receptor subfamily 1 group I member 2 (Homo sapiens) (UniProt O75469); assay: Human pregnane X receptor (PXR) activation by small molecules, qHTS assay (AID 1346985); note: nearly all actives have a fitted effect of over 40% in size
In short: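 DPX-2 cells (HepG2 co-transfected with a PXR response element and a CYP3A4-promoter luciferase construct) were seeded at 2,000 per well, rested 5 hr at 37C, then exposed to DMSO-dissolved compounds for 24 hr. Activation was read as luciferase luminescence.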
% is set by controls: 0 for no effect and ±100 for the full control effect.

CO/N=C(/C(=O)N[C@@H]1C(=O)N2C(C(=O)OCOC(=O)C(C)(C)C)=C(C)CS[C@H]12)c1csc(N)n1
inactive: Potency [1] | Potency [2] | Potency [3] | Potency [4] | Potency [5] | Potency [6] | outcome [7] | outcome [8] | Potency [9] | Potency [10] | Potency [11] | outcome [12] | Potency [13] | Potency [14]

CN(C)CCCSc1ccccc1NC(=O)/C=C/c1ccccc1
inactive: Potency [1] | Potency [2] | Potency [4] | Potency [6] | outcome [7] | outcome [8] | outcome [15] | outcome [16] | Potency [10] | Potency [11] | outcome [12] | Potency [13] | max activation [17] 2.69% | Potency [18]

COc1nc(N)nc2c1ncn2[C@@H]1O[C@H](CO)[C@@H](O)[C@@H]1O
inactive: Potency [1] | Potency [2] | Potency [3] | Potency [4] | Potency [6] | outcome [7] | outcome [8] | outcome [15] | outcome [16] | Potency [10] | Potency [11] | outcome [12] | Potency [13]

CCOC(=O)CC(C)=O
inactive: Potency [1] | Potency [2] | Potency [3] | Potency [4] | Potency [5] | Potency [6] | outcome [7] | outcome [8] | Potency [9] | Potency [11] | outcome [12] | Potency [13]

CCC=O
inactive: Potency [1] | Potency [2] | Potency [3] | Potency [4] | Potency [5] | Potency [6] | outcome [7] | outcome [8] | Potency [9] | Potency [10] | Potency [11] | outcome [12] | Potency [13] | Potency [14]

CC(=O)OCC(=O)[C@@]1(O)CC[C@H]2[C@@H]3CCC4=CC(=O)CC[C@]4(C)[C@H]3C(=O)C[C@@]21C
inactive: Potency [19] | Potency [2] | Potency [4] | Potency [5] | Potency [6] | outcome [7] | outcome [8] | Potency [9] | Potency [10] | Potency [11] | outcome [12] | Potency [13] | Potency [14]

Cn1c(N)c(N=O)c(=O)n(C)c1=O
inactive: Potency [19] | Potency [2] | Potency [4] | Potency [5] | Potency [6] | outcome [7] | outcome [8] | outcome [15] | outcome [16] | Potency [10] | Potency [11] | outcome [12] | Potency [13] | Potency [14]

N=C(N)c1ccc2cc(OC(=O)c3ccc(N=C(N)N)cc3)ccc2c1
inactive: Potency [19] | Potency [2] | Potency [3] | Potency [4] | Potency [5] | Potency [6] | outcome [7] | outcome [8] | outcome [15] | outcome [16] | Potency [9] | Potency [10] | Potency [11] | outcome [12] | Potency [13] | Potency [14] | max activation [17] -2.79% | Potency [18] | Potency [20]

CCCCC(CC)COC(=O)c1ccccc1O (stereo not given)
inactive: Potency [19] | Potency [2] | Potency [3] | Potency [4] | Potency [5] | Potency [6] | outcome [7] | outcome [8] | outcome [15] | outcome [16] | Potency [10] | Potency [11] | outcome [12] | Potency [13] | Potency [14] | max activation [17] -4.33% | Potency [18] | Potency [20]

COC(=O)c1ccc(C)cc1C1=NC(C)(C(C)C)C(=O)N1 (stereo not given)
inactive: Potency [19] | Potency [2] | Potency [4] | Potency [5] | Potency [6] | outcome [7] | outcome [8] | outcome [15] | outcome [16] | Potency [9] | Potency [10] | Potency [11] | outcome [12] | Potency [13]

O=C1CCCC(=O)C1
inactive: Potency [2] | Potency [3] | Potency [4] | Potency [5] | Potency [6] | outcome [7] | outcome [8] | outcome [15] | outcome [16] | Potency [9] | Potency [10] | Potency [11] | outcome [12] | Potency [13] | Potency [14]

CC(C[N+](C)(C)C)OC(N)=O (stereo not given)
inactive: Potency [19] | Potency [2] | Potency [3] | Potency [4] | Potency [5] | Potency [6] | outcome [7] | outcome [8] | outcome [15] | outcome [16] | Potency [9] | Potency [10] | Potency [11] | outcome [12] | Potency [13] | Potency [14] | max activation [17] 0.875% | Potency [18] | Potency [20]

C[N+](C)(C)CCCCCC[N+](C)(C)C
inactive: Potency [19] | Potency [2] | Potency [3] | Potency [4] | Potency [5] | Potency [6] | outcome [7] | outcome [8] | outcome [15] | outcome [16] | Potency [9] | Potency [10] | Potency [11] | outcome [12] | Potency [13] | max activation [17] 0.135%
